Measured values as given in paper PMC4336329 (PLoS ONE, 2015).
Hit rate of the full screen: of about 310,000 compounds, about 14,000 (4.5%) showed an effect of 50% or more. Effects have a minus sign here. This is one part of a sample in which strong results are shown more often than they occur.

target: human ether-à-go-go-related gene (hERG) potassium channel (human, UniProt Q12809); assay: primary screen, population patch clamp on CHO cells stably expressing hERG; higher = less effect of the substance
Sequence (Q12809 whole entry, looked up): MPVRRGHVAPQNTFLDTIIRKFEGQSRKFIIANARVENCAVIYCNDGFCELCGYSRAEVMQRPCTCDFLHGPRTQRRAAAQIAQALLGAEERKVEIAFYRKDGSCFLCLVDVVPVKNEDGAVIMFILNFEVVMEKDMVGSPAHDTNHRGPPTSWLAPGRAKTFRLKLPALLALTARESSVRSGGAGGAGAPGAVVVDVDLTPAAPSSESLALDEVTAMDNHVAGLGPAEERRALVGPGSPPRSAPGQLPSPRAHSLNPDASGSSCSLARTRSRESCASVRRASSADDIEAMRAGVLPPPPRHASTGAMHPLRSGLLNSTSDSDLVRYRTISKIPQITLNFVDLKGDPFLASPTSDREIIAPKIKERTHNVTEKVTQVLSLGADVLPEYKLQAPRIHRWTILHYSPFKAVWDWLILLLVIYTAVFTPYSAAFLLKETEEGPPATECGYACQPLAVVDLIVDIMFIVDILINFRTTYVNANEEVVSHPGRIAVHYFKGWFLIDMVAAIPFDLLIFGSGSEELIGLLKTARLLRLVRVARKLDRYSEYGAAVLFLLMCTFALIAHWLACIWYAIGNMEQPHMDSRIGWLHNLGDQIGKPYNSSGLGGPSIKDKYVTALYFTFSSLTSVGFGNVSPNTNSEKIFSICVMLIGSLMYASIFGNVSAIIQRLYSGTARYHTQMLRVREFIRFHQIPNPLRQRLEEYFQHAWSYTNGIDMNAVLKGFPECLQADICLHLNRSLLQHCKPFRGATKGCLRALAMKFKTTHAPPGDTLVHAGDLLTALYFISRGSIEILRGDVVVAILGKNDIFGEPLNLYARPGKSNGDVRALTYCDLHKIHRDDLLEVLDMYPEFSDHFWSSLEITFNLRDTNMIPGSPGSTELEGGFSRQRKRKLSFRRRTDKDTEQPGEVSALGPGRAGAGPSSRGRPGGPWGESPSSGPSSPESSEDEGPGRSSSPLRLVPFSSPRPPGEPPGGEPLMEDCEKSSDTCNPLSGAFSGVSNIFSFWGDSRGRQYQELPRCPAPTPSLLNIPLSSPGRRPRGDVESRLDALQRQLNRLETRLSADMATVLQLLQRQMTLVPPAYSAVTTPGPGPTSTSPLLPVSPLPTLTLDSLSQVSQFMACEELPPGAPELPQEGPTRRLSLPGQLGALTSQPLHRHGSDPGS
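Note: peak tail current of the secondary pulse compared with the same well before compound.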

Row | SMILES | hERG current change (%, negative = inhibition) at 10uM
1 | COc1ccc(Cn2c(C)c(C)c(C#N)c2NC(=O)Nc2ccc(F)cc2)cc1 | -3.49%
2 | CCN(CC)CCNC(=O)c1[nH]c2ccc(OCc3ccccc3)cc2c1C | -74.6%
3 | Cc1ccc(F)cc1NC(=O)N1CCCN(c2ccc(C(F)(F)F)cn2)CC1 | -43.3%
4 | CCOc1ccc(CNC(=O)c2ccc(Sc3ccc(C)cc3)c(NC(C)=O)c2)cc1 | -4.85%
5 | Cc1ccc(-c2nnc3ccc(SCC(=O)N4CCCc5ccccc54)nn23)cc1 | -12.5%
6 | Cc1ccc(C)c(N2CCN(CCCNC(=O)Cn3cccc3C(=O)c3ccccc3)CC2)c1 | -87.2%
7 | CCc1ccc(N(C(=O)Cc2cccs2)C(C(=O)NC2CCCCC2)c2cn(C)nc2C)cc1 (stereo not shown) | -21.4%
8 | CCSCc1nnc(SCC(=O)Nc2cccc(C(C)=O)c2)n1C | 11.9%
9 | CC/C(=N/N=C(\CC)c1ccccc1)c1ccccc1 | 5.16%
10 | CC(=O)c1c(N)n(C)c(=O)n(C)c1=O | -4.24%
11 | Cc1cc(Nc2ccccc2O)c2ccccc2n1.Cl | -18.6%
12 | CCC1CCC(N2CCN(c3ccc([N+](=O)[O-])cc3)CC2)CC1 (stereo not shown) | -79.8%
13 | CC(NCc1ccc(S(N)(=O)=O)cc1)C(=O)Nc1cccc(Cl)c1 (stereo not shown) | -8.15%
14 | CN1CCN(c2ccc(-c3cccc(NC(=O)COc4ccccc4)c3)nn2)CC1 | -35.9%
15 | Cc1cccnc1NC(=O)c1cccc(S(=O)(=O)NCc2ccccc2)c1 | -14.9%
16 | COc1ccc(C(C)=O)c2c1OCCO2 | -3.35%
17 | Nn1c(COc2ccccc2)nnc1SCc1cc(=O)[nH]c2ccccc12 | -14.3%
18 | CSc1oc(-c2ccc(F)cc2)nc1S(=O)(=O)c1ccc(F)cc1 | 3.51%
19 | Cc1ccc2oc(=O)c3cc(C(=O)NCCCN4C(C)CCCC4C)sc3c2c1 (stereo not shown) | -61.6%
20 | Cc1c(O)ccc2c(CN3CCN(C/C=C/c4ccccc4)CC3)cc(=O)oc12 | -64.1%
21 | CN(C)C(=O)c1cc2cc(Br)ccc2s1 | -3.77%
22 | CN(C)C(=O)COC(=O)c1ccccc1OCC(=O)Nc1ccc(SC(F)F)cc1 | -51.8%

Row | SMILES | hERG current change (%, negative = inhibition) at 10uM
23 | Cc1nn(C)cc1NC(=O)c1cc2nc(-c3ccco3)cc(C(F)(F)F)n2n1 | 4.66%
24 | Cl.O=C(c1cccc(S(=O)(=O)N2CCCC2)c1)N1CCN(Cc2ccccc2)CC1 | -14.2%
25 | CCCCn1c(=O)n(C)c(=O)c2c(C(F)(F)F)cc(-c3ccncc3)nc21 | -28%
26 | Cc1cc(C)c(S(=O)(=O)NCc2ccc3c(c2)OCO3)cc1C | -6.86%
27 | O=C(c1cccc([N+](=O)[O-])c1)n1nc(-c2ccccc2)nc1NCc1ccccc1 | 9.75%
28 | S=C(NCCc1ccccc1)N1CCN(C2CCCCC2)CC1 | -63.4%
29 | Cc1ccc(-c2nnc(N3CCN(C(=O)c4cccs4)CC3)c3ccccc23)cc1 | -65.4%
30 | CC(C)(C)NS(=O)(=O)c1ccc(NC(=O)Cc2ccccc2[N+](=O)[O-])cc1 | 1.66%
31 | CCC(C)NS(=O)(=O)c1ccc(OCC(=O)Nc2ccc(F)cc2F)cc1 (stereo not shown) | -2.06%
32 | CCOc1ccc(NC(=S)N2CCC(C(O)(c3ccccc3)c3ccccc3)CC2)cc1 | -13%
33 | Cc1ccc(NC(=O)Nc2cccc3ccccc23)cc1 | 19.5%
34 | COC(=O)c1cc2sc(Cl)cc2n1Cc1nc(-c2ccccc2)oc1C | 3.5%
35 | COC(=O)C1C(=O)C2=C(CC1C)NC(=O)CC2c1cccc(C)c1 (stereo not shown) | -12.6%
36 | COc1ccc(-n2c(Cc3ccccc3)nnc2SCC(=O)N2CCCc3ccccc32)cc1 | -53.9%
37 | Fc1cccc(CN2CCN3CCCC3C2C2CCCCC2)c1 (stereo not shown) | -8.93%
38 | Cc1nc(NC(=O)c2ccccc2)sc1-c1csc(NCCc2ccccc2)n1 | 12%
39 | Cc1ccc(C)c(-n2cc(CNC(C)Cn3cncn3)c(-c3ccccc3)n2)c1 (stereo not shown) | -45.6%
40 | Cc1cc(NC(=O)c2cnn3cccnc23)n(-c2ccccc2)n1 | -61.8%
41 | CC(=O)Oc1ccc2oc(=O)c3c(c2c1)CCCN3C(=O)CN1CCOCC1 | 1.97%
42 | Cc1c(-c2ccccc2)c(=O)oc2ccc(O)cc12 | 13.8%
43 | CCN(CC(=O)NCc1cccs1)C(=O)/C=C/c1cccc(Br)c1 | -66.8%
44 | CCOC(=O)N1CCN(c2cc(C)c([N+](=O)[O-])cc2F)CC1 | -8.16%

Row | SMILES | hERG current change (%, negative = inhibition) at 10uM
45 | COc1ccc(NC(=O)c2cc3ccccc3o2)cc1OC | -3.22%
46 | CCOc1ccc(CSC2=NCCN2)cc1Cl.Cl | -50.9%
47 | CC(=O)Cc1c(C(=O)O)c(C)nn1-c1ccccc1 | 21.5%
48 | CCOCCCNC(=O)c1cc2c(=O)n3cccc(C)c3nc2s1 | 12.6%
49 | CCN(CC(=O)N1CCCCC1)S(=O)(=O)c1ccccc1 | -7.12%
50 | Cc1ccc(S(=O)(=O)NNC(=O)c2cccs2)c(C)c1 | 14.4%
51 | COc1ccc(S(=O)(=O)Cc2ccc(C(=O)N3CCCC3)o2)cc1 | 1.74%
52 | O=CN1CCN(C(=O)c2ccc([N+](=O)[O-])cc2)CC1 | -22.3%
53 | CCN1CCN(C(=O)c2ccc(OCC(=O)Nc3ccc(F)cc3)c(OC)c2)CC1 | -14.9%
54 | Cc1ccc(S(=O)(=O)N2CCOC23CCN(C(=O)c2cc(Cl)ccc2Cl)CC3)cc1 | -47.6%
55 | COc1ccc(OC)c(CNC(=O)C(C)n2nc(C)c3c(C)n(-c4ccccc4)nc3c2=O)c1 (stereo not shown) | -7.41%
56 | CCC1CCc2sc(C(=O)N3CCCN(C)CC3)cc2C1 (stereo not shown) | -12.9%
57 | O=C(NCCCl)Nc1cc([N+](=O)[O-])ccc1Cl | 16.9%
58 | COc1cccc(C2CC(c3ccc(Br)cc3)=NN2C(=O)c2ccncc2)c1OC (stereo not shown) | -29.7%
59 | N#Cc1ccccc1NC(=O)CN1CCOCC1 | 13.4%
60 | Cc1cccc2cc(CN(CCCO)C(=O)Nc3cccc(Cl)c3)c(=O)[nH]c12 | -28.4%
61 | Cc1ccccc1OCC(=O)NCC1CCCO1 (stereo not shown) | 13.3%
62 | COCCCNC(=O)c1cc(Sc2nnc(C)s2)nc2ccccc12 | 2.3%
63 | Cc1nnc(SCc2ccc(Cl)cc2)nc1/C=C/N(C)C | -72.6%
64 | O=C(Nc1nc2ccc(Cl)cc2s1)[C@@H]1CCCN1C(=O)c1cccs1 | 3.87%
65 | CCCN(CC1CC1)C(=O)COC(=O)c1[nH]c(C)c(C(=O)OCC)c1C | -5.5%
66 | COc1cc(C)c(/C=C(\C#N)C(=O)Nc2ccc(C)cc2)cc1C(C)C | 11.1%

Row | SMILES | hERG current change (%, negative = inhibition) at 10uM
67 | CCCN(CC1CC1)C(=O)COC(=O)c1oc2c(F)cccc2c1C | -52.8%
68 | COc1ccccc1C(=O)N1CC(=O)Nc2ccc(C)cc2C1c1ccc(F)cc1 (stereo not shown) | -38.6%
69 | CN(C)S(=O)(=O)n1cc(/C=C(\NC(=O)c2ccccc2)C(=O)NCCCn2ccnc2)c2ccccc21 | 8.31%
70 | O=C(NCC(=O)N(CC1CCCO1)C1(C(=O)NC2CCCC2)CCCCC1)c1ccccc1 (stereo not shown) | 3.96%
71 | Cc1ccc(NC(=O)N2CCCc3ccccc32)cc1 | -6.25%
72 | Cc1cccc(C(=O)NNC(=O)CCC(=O)Nc2cccc(Cl)c2C)c1 | 9.03%
73 | Clc1ccc(-c2cn(-c3ccc(Cl)cc3)c3[n+]2CCCCC3)cc1.[Br-] | -52.7%
74 | CCCCOc1c(Br)cc(CNCCCN2CCOCC2)cc1OC.Cl | -35%
75 | Br.CCN(CC)CCn1c(=N)n(CC(=O)c2ccc(C)cc2)c2ccccc21 | -40.8%
76 | Cc1ccc(S(=O)(=O)Cn2nnnc2C(c2ccc(F)cc2)N2CCC(C(N)=O)CC2)cc1 (stereo not shown) | -44.1%
77 | COc1ccc(/C=N/NC2=NCCCCC2)cc1 | -43.7%
78 | CCOc1ccccc1/C=N/NC(=O)c1nnn(-c2nonc2N)c1CN1CCC(C)CC1 | 9.08%
79 | CN(C(=O)CSc1nnc(C2CC2)n1C1CC1)C1(C#N)CCCCC1 | -5.85%
80 | COc1ccc(OC)c(NC(=O)c2ccc(CN3CCc4ccccc4C3)cc2)c1 | 3.78%
81 | CC(=O)Nc1ccc(NC(=O)C(C)Sc2nc3ccccc3c(=O)n2CC2CCCO2)cc1 (stereo not shown) | 7.41%
82 | CCc1ccc2c(c1)c1nc(C)sc1n2CC | -5.89%
83 | CC(C)CCN1C(Nc2ccccc2)=NC[C@@H]1Cc1ccccc1 | -47.9%
84 | CC(=O)Nc1cc(C(=O)NCCN2CCN(Cc3ccccc3)CC2)ccc1Sc1ccc(C)cc1 | -63.6%
85 | COc1ccc(CCNC(=O)CSc2nc(N)cc(=O)[nH]2)cc1OC | 29.6%
86 | CC#CCC(CC#CC)c1nc2ccccc2c(=O)n1N | -1.36%
87 | CCC(C)c1ccc(NC(=O)C/C(C)=N/NC(=O)c2cnccn2)cc1 (stereo not shown) | -17.2%
88 | C=CCn1c(SCC#N)nc2sc(CC)cc2c1=O | -16.5%
